Vif inh: blocks HIV Vif function; HEK293T cells, Vif self-association by quenched fluorescence, imaging, 24 h; inhibition, % at 7.49 µM; 340,000 compounds, 0.35% hits; in the data active means inhibition above about 50%, passing the limit was not always enough; inconclusive means no clear call, values can overlap the other calls; inactive means below about 31%
HSF1 inhib: HSF1 inhibition. NIH3T3-HGL HSE-luciferase, MG132-induced, luminescence 8 h; hits give low values. activity change, negative = inhibition, % at 7.5 µM (by protocol). 300,000 compounds, 0.77% hits;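 active means more than half of replicate wells show activity change below -50%, luminescence cut by over half; inconclusive means some wells, but at most half, below -50%; inactive means no replicate well below -50%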;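 further: luciferase reports HSF-1 transcriptional activity via heat shock element; 0% = median of DMSO wells and -100% = zero luminescence signal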
esBAF inh: inhibitors of esBAF chromatin remodeling in mouse ES cells; Bmi1-luciferase knock-in reporter, 24 h; 100% = twice the neutral-well signal; reporter increase, % at 12.5 µM; 350,000 compounds, 2% hits; in the data active means activation above about 40%; inconclusive means no clear call, values can overlap the other calls;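 further: 0% = median of the plate's neutral control wells and 100% = double that signal; a rise in the Bmi1 reporter signal indicates esBAF inhibition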
HSF1 activator: increases HSF-1 driven luciferase reporter signal; NIH3T3-HGL HSF-1 luciferase reporter, MG132, 8 h; 100% = twice DMSO control signal; activation, % at 9 µM; 300,000 compounds, 1.7% hits; AID 504408;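 active means mean replicate activation of at least 50% with a set share of replicates each reaching 50%; inconclusive means only one of those two conditions met; inactive means mean below 50% and too few replicates reaching it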;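 further: 0% = median of the neutral control wells and 100% = twice that signal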
* marks the source's active call; other numbers are inactive results; ? = inconclusive; . = not tested or not shown. Only some compounds are listed: those with a hit (about 3.4% of all), similar ones and a draw of the others.

SMILES	Vif inh	HSF1 inhib	esBAF inh	HSF1 activator
C[C@H](CO)N1C[C@H](C)[C@H](CN(C)S(=O)(=O)c2ccccc2)Oc2ccc(NC(=O)Nc3ccccc3)cc2C1=O	.	.	0	.
CC(C)CC(=O)Nc1ccc2nn(-c3ccccc3)nc2c1	-2	27	.	60*
CCCCCN(C(=O)CCC(=O)OCC(=O)N(CC)c1ccccc1)c1c(N)n(CCCC)c(=O)[nH]c1=O	-15	25	-4	58*
Nc1ccccc1SCc1ccccc1Cl	-5	-4	.	-6
C=CCn1c(C)cc(C(=O)CSc2nc3ccccc3o2)c1C	-39	14	.	24
COc1ccccc1NS(=O)(=O)c1ccc(NC(=O)Cc2cccs2)cc1	-3	14	2	58*
COc1ccc(CNC(=O)Oc2ccccc2)cc1Cl	13	41	4	94*
COc1ccccc1-c1cnc2c(c1)C(=O)N([C@H](C)CO)C[C@H](C)[C@H](CN(C)Cc1cccc(F)c1)O2	.	.	-7	.
COc1cccc(CNc2cnc3ccccc3c2)c1O	.	84	?	73*
CCN(CC)CCCN1CC(O)=C(c2nc3ccccc3s2)C1=N	.	-3	.	3
Cc1noc(C)c1NC(=O)N(C)C[C@H]1Oc2ccc(NC(=O)CCC(F)(F)F)cc2CC(=O)N([C@H](C)CO)C[C@@H]1C	.	.	-2	.
C[C@@H]1CN([C@H](C)CO)C(=O)CCCn2nncc2CO[C@@H]1CN(C)Cc1ccc2c(c1)OCO2	.	.	0	.
S=C(NNC(=S)Nc1ccc(Cl)cc1)NNc1ccccc1	0	.	.	.
CO[C@H]1CN(C)C(=O)c2ccc(NC(=O)Nc3c(C)noc3C)cc2OC[C@@H](C)NC[C@@H]1C	.	.	-7	.
COc1ccc(NC(=O)N(C)C[C@@H]2Oc3c(NS(C)(=O)=O)cccc3C(=O)N([C@@H](C)CO)C[C@H]2C)cc1	.	.	5	.
Clc1ccc(-c2csc(N3CCCCCC3)n2)cc1	0	-7	2	0
COc1ccc(C(=O)C(OC(=O)c2ccccc2Cl)c2ccccc2)cc1 (stereo unspecified)	0	8	.	4
COc1cc(C(=O)Nc2ccc3c(c2)ncn3C)cc(OC)c1OC	76*	-7	-10	-5
COCC(=O)N1C[C@H]2[C@@H](c3ccccc31)[C@H](CO)N2C(=O)C1CCOCC1	.	.	-6	.
O=C(C[C@@H]1CC[C@H]2[C@@H](COC[C@H](O)CN2S(=O)(=O)c2ccccc2)O1)N1CCOCC1	.	.	5	.
COc1ccc(C2=NNC(c3cccs3)=Nc3ccc(OC)cc32)cc1	-1	6	64*	9
CCCC(=O)N1CCN(c2ccc(NC(=O)c3cc4ccccc4o3)cc2Cl)CC1	-39	-79*	-13	-78
Clc1ccc(CONc2ncnc3nonc23)c(Cl)c1	-10	26	53*	17
CC(=O)Nc1ccc(CC(=O)Nc2ccc3c(c2)OC2(CCCC2)O3)cc1	-8	.	46*	.
CCCNC(=O)N1C[C@@H](O)COC[C@@H]2O[C@H](CC(=O)N[C@@H]3CCN(Cc4ccccc4)C3)CC[C@H]21	.	.	-3	.
SMILES	Vif inh	HSF1 inhib	esBAF inh	HSF1 activator
C[C@H]1CN([C@@H](C)CO)C(=O)c2cccc(NC(=O)C3CCCCC3)c2O[C@@H]1CN(C)S(=O)(=O)c1ccc(Cl)cc1	.	.	-1	.
CN(C)C(=O)C[C@@H]1C[C@H]2c3cc(NS(=O)(=O)c4ccc(F)cc4)ccc3O[C@H]2[C@@H](CO)O1	.	.	-2	.
NC(=O)C(=O)N/N=C1\CCc2ccccc21	10	-3	48*	3
CCCN(CCC)c1nc(N)c(C#N)c(CC#N)c1C#N	3	79	.	115*
O=[N+]([O-])c1ccccc1N/N=C/c1ccccc1	-5	22	44*	27
CC(C)c1cn(CC[C@H]2CC[C@@H](NS(=O)(=O)Cc3ccccc3)[C@H](CO)O2)nn1	.	.	-2	.
Cc1ccc(NC(=O)N2C(=O)C3(OCCO3)c3ccccc32)cc1	.	7	58*	-9
O=C(CSc1ccccc1)NCCc1ccccc1	-3	5	52*	31
Cc1noc(C)c1CSc1nc2ccccc2[nH]1	2	2	-8	0
COc1ccc(NC(=O)Nc2ccc3c(c2)C(=O)N([C@@H](C)CO)C[C@H](C)[C@H](CN(C)CC2CCCCC2)OCCCC[C@H](C)O3)cc1	.	.	-3	.
CCOC(=O)C(CC)(CC)C(=O)/C=C/c1cccc(Br)c1	2	159	9	251*
COc1ccc(/C(C)=N/Nc2cccc(C(=O)O)c2)cc1OC	7	-5	53*	19
COc1cccc(NC(=O)COC(=O)Cc2ccc(Br)cc2)c1	5	7	.	11
COC(=O)c1ccc(NC(=O)c2ccc(OC(C)=O)c(OC)c2)cc1	-8	24	50*	36
CCCC(=O)N1C[C@@H]2[C@H](c3ccccc31)[C@@H](CO)N2C(=O)CC1CC1	.	.	10	.
O=C(Nc1ccc(-c2nc3cccnc3s2)cc1)c1ccco1	2	-2	-7	18
c1ccc(-c2cn3nc(-c4ccccc4)sc3n2)cc1	6	-56*	-78	-61
Nc1c(C(=O)NCc2ccc3c(c2)OCO3)nnn1Cc1cccc(F)c1	7	-1	-1	8
C[C@H](CO)N1C[C@H](C)[C@@H](CN(C)Cc2ccccn2)Oc2ncc(C#Cc3cccc(F)c3)cc2C1=O	.	.	-12	.
CC(C)C[C@@H](CSc1ccccc1)N1CCN(CC(C)C)CCC1=O	1	-1	50*	-10
COc1ccccc1-c1nc(-c2ccc(Br)cc2)no1	23	39	54*	55*
COc1ccc2cc(CN(Cc3ccco3)C(c3nnnn3C3CCCCC3)C(C)C)c(=O)[nH]c2c1 (stereo unspecified)	.	27	-3	70*
COc1cccc(C(=O)Nc2ccc(NC(=O)C3CC=CCC3C(=O)O)cc2)c1 (stereo unspecified)	6	-52*	-1	-64
COc1ccc(-c2csc(NC(=O)C3=COCCO3)n2)cc1OC	7	.	66*	.
O=C(N/N=C1\CC(c2ccccc2)Oc2ccccc21)c1ccc(O)cc1 (stereo unspecified)	15	35	14	71*
SMILES	Vif inh	HSF1 inhib	esBAF inh	HSF1 activator
C=CCNC(=O)c1c(C(F)(F)F)nn(C)c1Cl	-1	-54*	.	-64
COc1ccccc1OCC(=O)Nc1sc2c(c1C(N)=O)CCC2	-1	.	77*	.
N#CCSc1nnc(-c2sc3ccccc3c2Cl)o1	4	11	.	24
Cc1cc(CN(C)C(=O)c2ccc3nc(Cc4ccccc4F)oc3c2)on1	-4	13	.	34
Cc1nc2cc(-c3cccc(F)c3)nn2c(N2CCN(C(=O)c3ccco3)CC2)c1C	-24	9	43*	15
O=C(C[C@H]1CC[C@H](NC(=O)CCN2CCCCC2)[C@@H](CO)O1)Nc1nccs1	.	.	-5	.
O=C(Nc1ccc(N2CCOCC2)cc1)c1ccc([N+](=O)[O-])o1	-9	128	16	146*
